This passage reports Potency results from PubChem BioAssay AID1159524 (National Center for Advancing Translational Sciences (NCATS), 2015).

SMILES strings stand for the structures. Hit rate of the full screen: of about 410,000 compounds, about 5,100 (1.2%) were called active. Where a call stands in place of a potency, no number is given. Inconclusive results (about 8%) are left out. Calls follow the shape of the full dose curve; tested in HEK293T cells. The sample as a whole holds a higher share of actives than the screen did.
Potency is read from the fitted curve at half-maximal effect.

A short description of the test: High Throughput Screening for Foot and Mouth Disease Virus Antivirals. Also: nearly all actives have a fitted effect of over 45% in size. As to conditions: FMDV antiviral cell-based qHTS; series mostly up to 57.9 µM.
For the molecule `CCOC(=O)CN(C(=O)COc1nc(C)cc(C)c1C#N)c1ccc(Cl)cc1`, the Potency entry was “inactive”.

Regarding `CCc1nc2cc(C(=O)NCC3CCS(=O)(=O)C3)cc(NC(=O)c3ccccc3OC)c2n1C` (stereo not given), the Potency result was “inactive”.

As for `C[N+](C)(C)CCCCCNCC12CC3CC(CC(C3)C1)C2`, the Potency result is “inactive”.

On to `CCS(=O)(=O)Nc1cc(C(=O)N2C[C@@H](C)O[C@@H](C)C2)c2c(c1)nc(-c1ccccc1)n2C`, for which the Potency entry is “inactive”.

In the case of `O=C(OCc1ccccc1F)c1ccc2c(c1)OCCO2`, the Potency entry was “inactive”.

As for `COc1ccc(CCNC(=O)CCCCn2c(=O)c3ccccc3n(Cc3ccccc3)c2=O)cc1OC`, the Potency result was “inactive”.

Turning to `Cc1ccc2oc(=O)c3cnn(CC(=O)N4CCN(c5cccc(Cl)c5)CC4)c3c2c1`, the Potency entry is “inactive”.

On to `Cc1ccc(-n2nc(C)c3c(C)cc(=O)n(CC(=O)Nc4ccc(C(C)C)cc4)c32)cc1`, for which the Potency entry is “inactive”.

Regarding `COc1cccc(COc2ccc(N(C)S(=O)(=O)c3ccccc3)cc2)c1`, the Potency result is “inactive”.

As to `CCC1CN(CCNC(=O)c2cccnc2C)Cc2cc(OC)ccc2O1` (stereo not given), the Potency entry was “inactive”.

Consider `Cn1c(SCc2ccc(F)cc2)nnc1-c1ccncc1`, for which the Potency result is “inactive”.

As for `CCOC(=O)c1c(C)[nH]c2c1-c1ccccc1C(=O)C2=O`, the Potency was 7.08 µM (active).

`O=C(COc1ccccc1Cl)Nc1ccc2nc(SCC(=O)N3CCCC3)sc2c1`: the Potency was 31.6 µM (active).

In the case of `Cc1cc(-c2ccnc(-n3ncc(C(=O)NCCc4ccncc4)c3C)n2)c(C)s1`, the Potency result was “inactive”.

As for `O=C(Nc1cccc(F)c1)N1CCC2(CC1)CCN(S(=O)(=O)c1ccccc1)CC2`, the Potency entry is “inactive”.

With `CC1=C(c2ccc(F)cc2)S(=O)(=O)N=C1N1CCC(C(=O)NCCc2ccccc2C)CC1`, the Potency entry was “inactive”.

`O=C1CCCCC1C(=O)c1ccccc1` (stereo not given): the Potency result was “inactive”.

In the case of `Cc1ccc(CSc2nc3ccsc3c(=O)n2CCC(C)C)cc1`, the Potency result is “inactive”.

With `COc1cccc(N(CC(=O)NC2CCCC2)C(=O)CCCC(=O)Nc2ccccn2)c1`, the Potency result was “inactive”.

For the molecule `CCOc1ccc(/C=C(\C#N)c2nc3ccccc3c(=O)[nH]2)cc1OC`, the Potency entry was “inactive”.

In the case of `CC(=O)Nc1ccc(S(=O)(=O)N2CCN(c3ccccc3)CC2)cc1`, the Potency entry is “inactive”.

With `Cn1cc(-c2nc3cnc(N4CCNCC4)nc3n(CCc3ccccc3)c2=O)c2ccccc21`, the Potency entry is “inactive”.

As for `COc1ccc(C)cc1-n1c(-c2ccc(C)cc2)cc2c1CC(C)(C)CC2=O`, the Potency entry was “inactive”.

Regarding `CCOc1ccc(C)cc1S(=O)(=O)NC1CCCCCC1`, the Potency entry is “inactive”.

Turning to `CC1CCCCC1NC(=O)/C(C#N)=C/C=C/c1ccccc1[N+](=O)[O-]` (stereo not given), the Potency was 28.2 µM (active).

As to `Cc1cc(N2C(=O)c3ccc(C(=O)NCc4ccccc4)cc3C2=O)no1`, the Potency result is “inactive”.

As for `Cc1ccc(-n2cc3ccc([N+](=O)[O-])cc3n2)cc1`, the Potency result is “inactive”.

For the molecule `CC1CCC(N2CC(=O)N(CCC3=CCCCC3)C(c3ccc(F)cc3)C2=O)CC1` (stereo not given), the Potency result is “inactive”.

On to `Cc1ccc(NC(=O)N2CCC(C(=O)NCc3ccc(F)cc3)CC2)cc1`, for which the Potency was 7.08 µM (active).

As for `CC(C)NC(=O)N1CC[C@@]2(CCCN(C(=O)c3cccc(F)c3)C2)C1`, the Potency entry is “inactive”.

As to `COc1cccc(Cn2c(=O)c(CCc3ccccc3)nc3cnc(N(C)C)nc32)c1`, the Potency entry is “inactive”.

With `O=c1c(-c2ccc(F)cc2)nc2cnc(N3CCNCC3)nc2n1Cc1cccs1`, the Potency entry was “inactive”.

`Cc1ccccc1-c1nc(CS(=O)(=O)CC(=O)N2CCc3ccccc3C2)c(C)o1`: the Potency entry is “inactive”.

`CCS(=O)(=O)N1CCN(C(=O)c2cccs2)CC1`: the Potency result is “inactive”.

With `O=c1c(CCc2ccccc2)nc2cncnc2n1C1CC1`, the Potency entry was “inactive”.

In the case of `COCCNC(=S)N/N=C/c1c(C)[nH]c2ccccc12`, the Potency is 20 µM (active).

Turning to `CCC(CC)C(=O)N1CCc2cc(OC)c(OC)cc2C1COc1ccc(F)cc1` (stereo not given), the Potency entry is “inactive”.

With `O=C(CCS(=O)(=O)c1ccccc1)N(Cc1cccnc1)c1nc2c(F)cccc2s1`, the Potency result is “inactive”.

For the molecule `O=C(NC(=S)NC1CCSC1=O)c1ccccc1F` (stereo not given), the Potency entry is “inactive”.

Take `CCOC(=O)c1c(NC(=O)c2cc(CC)on2)sc(C(C)=O)c1C`: the Potency entry is “inactive”.

Take `Cc1cc(C)cc(Oc2nc3c(C)cccn3c(=O)c2/C=C(\C#N)C(=O)NC2CCS(=O)(=O)C2)c1` (stereo not given): the Potency is 22.4 µM (active).

Regarding `COc1ccc(Cn2ccnc2SCC(=O)NCc2ccco2)cc1`, the Potency result is “inactive”.

With `CCOc1ccc(N(Cc2ccccc2)C(=O)c2nc(S(C)(=O)=O)ncc2Cl)cc1`, the Potency was 15.8 µM (active).

`c1ccc(CNc2ncncc2-c2cccnc2)cc1`: the Potency result was “inactive”.

`Cc1ccc(CCNC(=O)c2ccc3c(c2)nc2n3CCC(C)C2)cc1` (stereo not given): the Potency result was “inactive”.

As for `Cc1nnc(SCc2cc(=O)c3cc(F)ccc3[nH]2)n1C`, the Potency result was “inactive”.

Take `Cc1ccc(-c2cn3cc(C)ccc3n2)cc1`: the Potency is 8.91 µM (active).

In the case of `COc1ccc(CCNS(=O)(=O)c2ccc(Cl)s2)cc1OC`, the Potency entry was “inactive”.

As for `Cc1nc2cc(NC(=O)[C@@H]3C[C@@H](Sc4ccccn4)CN3Cc3ccccc3C)ccc2s1`, the Potency result is “inactive”.

As to `NS(=O)(=O)c1ccc(NC(=O)COc2ccc(S(=O)(=O)NC3CCCCC3)cc2)cc1`, the Potency entry is “inactive”.

Consider `COc1ccccc1CNC(=O)C(=O)NCC(c1cccs1)S(=O)(=O)c1cccs1` (stereo not given), for which the Potency entry is “inactive”.

Take `CCCN(C/C=C/I)C1CCc2ccc(O)cc2C1` (stereo not given): the Potency result is “inactive”.

In the case of `CC(C)N1C[C@@H](NCc2ccccc2O)C[C@H]1C(=O)N1CCN(c2cccc(C(F)(F)F)c2)CC1`, the Potency result was “inactive”.

Take `O=C(c1ccco1)N1CCC[C@@]2(CCN(Cc3nccs3)C2)C1`: the Potency entry was “inactive”.

Turning to `Nc1nc2nc(Cl)[nH]c2c(=O)[nH]1`, the Potency entry is “inactive”.

With `COc1ccccc1N1CCN(C[C@@H]2CN3C(=O)N(C)c4ccccc4C3=N2)CC1`, the Potency entry was “inactive”.

Consider `COc1cc2c(cc1OC)[C@@H]1C(=O)c3ccc(O)c(CC=C(C)C)c3OC1CO2` (stereo not given in full), for which the Potency result was “inactive”.

`CCOC(=O)C1=C(c2ccc(OC)cc2)C(=O)c2ccccc2C1=O`: the Potency was 3.55 µM (active).

Consider `CCCCCCCCCCCCn1ccc(=N)cc1`, for which the Potency is 17.8 µM (active).

In the case of `Cc1ccc2cccc(NC(=O)c3ccc(OC(C)C)cc3)c2n1`, the Potency entry is “inactive”.

Regarding `Cc1ccc(Cl)cc1NC(=O)CSc1nc2ccccc2nc1Cc1ccccc1`, the Potency entry was “inactive”.

Take `COc1ccccc1Cc1c(-c2ccc(Cl)cc2)nc2c3ccccc3ccn12`: the Potency entry is “inactive”.

Turning to `O=c1oc2ccccc2c(O)c1C(c1ccccc1O)c1c(O)c2ccccc2oc1=O`, the Potency result was “inactive”.

With `Cc1ccc(S(=O)(=O)N(C)CC(=O)NCCc2c[nH]c3ccccc23)cc1`, the Potency is 15.8 µM (active).

Take `Cc1ccc(C)c(N2CCN(C(=O)CCc3c(C)nc4c(c3C)c(=O)n(C)c(=O)n4C)CC2)c1`: the Potency entry was “inactive”.

Regarding `CCOC(=O)[C@]12Cc3ccccc3[C@H]1N(C1CCCCC1)C(=O)c1cc(OC)ccc12`, the Potency was 10 µM (active).

Take `Cc1noc(C)c1-c1cc(NCc2cccnc2)ncn1`: the Potency entry was “inactive”.

`CC(O)[C@@H](N)C(=O)O` (stereo not given in full): the Potency entry is “inactive”.

As for `CSc1nc(Nc2ccc(F)cc2)cc(-c2ccccc2)n1`, the Potency result is “inactive”.

`O=S(=O)(c1ccc(Br)cc1)c1nnn2c1nc(NC1CCCCCC1)c1sccc12`: the Potency result is “inactive”.

On to `COCCNc1cc(-c2c(C)noc2C)ncn1`, for which the Potency entry is “inactive”.

For the molecule `CCc1ccc(CNC(=O)C2CCN(c3nnc(C)c4c(C)n(-c5ccc(C)cc5)nc34)CC2)cc1`, the Potency entry was “inactive”.

Consider `COc1ccccc1C1CN(Cc2ccccc2O)Cc2ccccc2O1` (stereo not given), for which the Potency result was “inactive”.

As for `COc1ccc(S(=O)(=O)N2CCCCCC2)cc1C(=O)N(C)Cc1cccc(OC)c1OC`, the Potency entry was “inactive”.

`CC1CCN(C(=O)Cn2c(=O)n(-c3ccc(Cl)cc3)c(=O)c3c4c(sc32)CCC4)CC1`: the Potency result was “inactive”.

Consider `CCOC(=O)C1CCCN(C(=O)c2ccc3c(c2)sc2nc(-c4ccc(CC)cc4)cn23)C1` (stereo not given), for which the Potency was 14.1 µM (active).

For the molecule `COc1ccc(CCNC(=O)c2c3c(nc4ccccc24)C(=O)N(C2CCCCC2)C3)cc1OC`, the Potency entry is “inactive”.

Turning to `CC(C)C1=CC2=CC[C@@H]3[C@](C)(CO)CCC[C@]3(C)C2CC1` (stereo not given in full), the Potency entry is “inactive”.

Turning to `CC(=O)c1c(C)[nH]c(C(=O)OCC(=O)NCCC(C)C)c1C`, the Potency entry was “inactive”.

Consider `C=CCNC(=S)N/N=C/c1ccc(C)s1`, for which the Potency entry is “inactive”.

Turning to `Cc1c(C(=O)OC(C)C)sc(NC(=O)c2cccnc2)c1C#N`, the Potency result is “inactive”.

For `O=C(O)c1c(CNCc2cccc(F)c2)c2ccccc2n1Cc1ccccc1`, the Potency entry was “inactive”.

Take `Nc1ncn(C2OC(CO)C(O)C2O)c(=O)n1` (stereo not given): the Potency result was “inactive”.

As to `Cn1c(=O)c(-c2ccccc2)nc2cnc(N3CCNCC3)nc21`, the Potency result is “inactive”.

As to `COc1ccccc1C(=O)N[C@@H]1c2ccccc2C2(CCN(Cc3nc(C(C)C)cs3)CC2)[C@H]1O`, the Potency was 11.2 µM (active).

`O=C(/C(=C/c1cccc(Cl)c1)c1nc2ccccc2[nH]1)c1ccccc1`: the Potency is 7.94 µM (active).

`O=C1c2ccccc2C(=O)N1CCC#Cc1ccc2cc(C3(O)CCCCC3)oc(=O)c2c1`: the Potency is 39.8 µM (active).

For the molecule `CCOC(=O)CNc1nc2ccccc2n2c(C)nnc12`, the Potency entry was “inactive”.

For `CCc1ccc(-c2nn(-c3ccccc3C)cc2C(=O)N2CCN(C3CCS(=O)(=O)C3)CC2)cc1` (stereo not given), the Potency result was “inactive”.

Regarding `O=S(=O)(NCC(c1ccccc1)N1CCc2ccccc21)c1ccccc1` (stereo not given), the Potency result is “inactive”.

Regarding `COc1ccc2[nH]cc(CCNc3ncnc4ccc(-c5ccccc5CN(C)C)cc34)c2c1`, the Potency result was “inactive”.

For the molecule `CN(c1ccccc1)S(=O)(=O)c1cc(C(=O)OCC(=O)N2CCN(C(=O)c3ccco3)CC2)ccc1Cl`, the Potency is 25.1 µM (active).

On to `COC(C/C=C/C(=O)[C@@H](C)OCc1ccccc1)OC`, for which the Potency is 39.8 µM (active).

For the molecule `COc1ccc(NC(=O)Cn2c(=O)n(Cc3ccc(C(=O)NCc4ccccc4Cl)cc3)c(=O)c3ccccc32)cc1`, the Potency entry was “inactive”.

Regarding `COc1ccc(F)c(CN2CCC3(CCC(CNC(=O)c4ccn(C)n4)O3)CC2)c1` (stereo not given), the Potency entry is “inactive”.
